# The panel holds about 83,000 compounds, 20% with a hit somewhere; the sample as a whole holds those more often.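 The test compound was applied at a single concentration to cells in 96-well plates for 48 hours, and percent growth was recorded.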 Unmarked numbers belong to inactive results. Activity calls are given as the source filed them. Rule for the calls: active = growth percent below 10; inactive = the rest.
# Assays:
# Assay in all cases: NCI-60 one-dose screen, 48 h (100 = growth as untreated, 0 = no growth, -100 = all killed)
# Settings in all cases: 10 µM unless noted
# SK-MEL-2 melanoma = tested on: SK-MEL-2 melanoma
# EKVX NSCLC = tested on: EKVX NSCLC
# SN12C renal = tested on: SN12C renal
# UO-31 renal = tested on: UO-31 renal
# TK-10 renal = tested on: TK-10 renal
# ACHN renal = tested on: ACHN renal
# CAKI-1 renal = tested on: CAKI-1 renal
# A498 renal = tested on: A498 renal
# CCRF-CEM leukemia = tested on: CCRF-CEM leukemia
# MOLT-4 leukemia = tested on: MOLT-4 leukemia
Compound,growth (SK-MEL-2 melanoma),growth (EKVX NSCLC),growth (SN12C renal),growth (UO-31 renal),growth (TK-10 renal),growth (ACHN renal),growth (CAKI-1 renal),growth (A498 renal),growth (CCRF-CEM leukemia),growth (MOLT-4 leukemia)
O=c1[nH]c(CN2CCN(c3ccccc3)CC2)nc2c(Br)cc(Br)cc12,91.2%,96.3%,110%,77.8%,120%,101%,99.7%,121%,88.9%,89.6%
CCCc1cc(CCC)n2nc(N)nc2n1,128%,115%,101%,129%,114%,101%,95.3%,96%,93.1%,94.8%
CNC(=O)c1cc(Oc2ccc3nc(NC(=O)Nc4ccc(F)cc4F)sc3c2)ccn1,74.7%,89.8%,69.2%,91.4%,93.5%,60.6%,88.4%,10.9%,89.7%,82.4%
CCN1CCN(CCOc2ccc(CNc3ccc4nc(CCC5CCCCC5)[nH]c4c3)cc2)CC1,-3.49% (active),71.3%,67.8%,-24.9% (active),81.2%,40.9%,0.23% (active),43.9%,8.27% (active),20%
Fc1ccc(/C=C/c2cc(/C=C/c3ccc(F)cc3)n(-c3cc(F)cc(F)c3)n2)cc1,90.8%,92.3%,102%,82.8%,82.5%,99%,90.6%,95.6%,3.7% (active),103%
N#CC1=C(N)Oc2c(ccc3ccccc23)C1c1cc2ccccc2n2nnnc12 (stereo not given),12%,52.1%,27.3%,25.9%,37.3%,22.7%,31.6%,-2.46% (active),-5.43% (active),10.6%
COc1cc(C(=O)n2nc(NCCCc3ccccc3)c3cc(N)ccc32)cc(OC)c1OC,87.6%,87.3%,99.3%,68.6%,97.7%,91.3%,92.6%,88.7%,69.4%,78.6%
[2H]C([2H])([2H])Oc1ccc(/C=C/C(=O)/C=C(/C=C/c2ccc(OC([2H])([2H])[2H])c(OC([2H])([2H])[2H])c2OC([2H])([2H])[2H])OB(F)F)c(OC([2H])([2H])[2H])c1OC([2H])([2H])[2H],94.9%,88.7%,56.7%,38.8%,74.2%,14.4%,48.6%,107%,-2.51% (active),23.8%
CC(=O)O[C@H]1CC[C@@]2(C)C(=CC[C@@H]3[C@@H]2CC[C@]2(C)C(Cl)=C(c4nc5ccc(Cl)cn5c4NC(C)(C)C)C[C@@H]32)C1,99.9%,88.1%,97.7%,86.6%,89.3%,92.1%,65.1%,92.8%,92.3%,101%
O=C1NCCS(=O)(=O)/C1=C\C=C\c1cccc(C(F)(F)F)c1,54.8%,82.3%,24.3%,26.8%,33.6%,12.7%,55.4%,56.9%,0.774% (active),8.72% (active)
CC(C)CCc1nc2ccc(NCc3ccc(OCCN4CCC(C)CC4)cc3)cc2[nH]1,110%,78.5%,69.9%,57.4%,111%,97.3%,64.8%,79.3%,67.3%,62.3%
CCOC(=O)CCC(=O)P(=O)(O)O,104%,106%,108%,105%,99.3%,91.6%,137%,107%,75.1%,62.6%
CCCS(=O)(=O)Nc1cccc(Nc2ncnc3cc(NC(=O)CCl)ccc23)c1Cl,-32.1% (active),-14.9% (active),-76% (active),-95% (active),-36.4% (active),-94.4% (active),-74.6% (active),9.01% (active),3.74% (active),4.33% (active)
COc1cccc(C2C(C#N)=C(N)Oc3c2ccc2ccccc32)c1 (stereo not given),40%,53.1%,24.2%,43%,62%,25.8%,30.1%,45.1%,8.64% (active),12.3%
Cc1cc2c(c(C)n1)CN(C(=O)Nc1nc(-c3cncs3)ccc1N)C2,81%,97.3%,105%,92%,62.7%,106%,76.8%,96%,107%,107%
COc1cccc(-c2cc(-c3ccc(Nc4nc(Nc5ccc(Cl)cc5)nc(Nc5ccc(Cl)cc5)n4)cc3)nc(N)c2C#N)c1,37.7%,34.3%,79%,-66.8% (active),-53.4% (active),33.1%,37.3%,80.5%,5.11% (active),7.5% (active)
CCC(=C(c1ccc(OCCN(CC)CC)cc1)c1ccc(OCCN(CC)CC)cc1)c1ccc(Cl)cc1,-44.9% (active),77.1%,-77% (active),-81.2% (active),-79.3% (active),-90.2% (active),-89.4% (active),43.3%,-65.3% (active),-60.1% (active)
CC1OC(C(=O)N2CCN(CCO)CC2)CC1COC1CCCCC1 (stereo not given),107% [50 µM],99.8% [50 µM],92.1% [50 µM],70.4% [50 µM],129% [50 µM],94.3% [50 µM],85.3% [50 µM],126% [50 µM],106% [50 µM],97.1% [50 µM]
CC(=O)c1ccc(Nc2nccc(-c3ccc(Cl)cc3)n2)cc1,98.1%,99.2%,100%,93.1%,85.5%,92.3%,92.6%,7.16% (active),84.4%,83.8%
CC1=C(C(=O)OCc2ccccc2)C(c2ccc3c(c2)OCO3)n2c(nc3ccccc32)N1 (stereo not given),47.8%,64.4%,47.6%,51.1%,65.6%,38.4%,34.3%,-10.2% (active),24.9%,37.1%
C=C1C(=O)O[C@H]2[C@H]1CC/C(CNC(=O)/C=C/c1cc(OC)c(OC)c(OC)c1)=C\CC[C@@]1(C)O[C@@H]21,3.52% (active),25.3%,28.1%,-38.2% (active),-86.5% (active),-79.6% (active),33.9%,-9.24% (active),-10.6% (active),-26.6% (active)
COc1ccc2c(c1)c(-c1nc(-c3cn(C)c4ccncc34)cs1)cn2C,112%,-36.7% (active),94.2%,71.2%,79.7%,95%,75.6%,90.9%,-27.9% (active),-31.1% (active)
c1ccc(-c2nc(N3CCNCC3)c3oc(-c4ccccc4)nc3n2)cc1,-34.1% (active),-68.4% (active),-82.1% (active),-99.8% (active),-71.3% (active),-100% (active),-94% (active),88.2%,-31.1% (active),-24.9% (active)
CNC(=O)c1cc(Oc2ccc3nc(NC(=O)c4cc(C(F)(F)F)cc(C(F)(F)F)c4)sc3c2)ccn1,-18.5% (active),23.3%,10.5%,6.1% (active),16.6%,14.9%,11%,-11.4% (active),16.8%,8.03% (active)
COc1cc(CNC(=O)CCCC/C=C/C(C)C)ccc1OCc1cn(-c2ccc(C(F)(F)F)cc2)nn1,95.1%,88.3%,20.5%,70.5%,92.8%,90.2%,80.4%,85.8%,68.8%,80.3%
COC(=O)c1c(C(=O)OC)c2ccc3c4ncccc4ccc3n2c1C(=O)c1ccc(C)cc1,83.2%,83.2%,100%,74.3%,93.4%,77.1%,83.9%,92.8%,71.2%,73.3%

# From PubChem BioAssay (NCI)
